# Hit rate of the full screen: of about 220,000 compounds, about 160 (0.073%) were called active. These entries were drawn from the full list. Results with a measured potency or affinity are listed apart. Unmarked numbers belong to inactive results.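 How the source made its calls: active means fold induction of absorbance versus untreated yeast above a set limit, then at least 30% activation at any dose in follow-up; inconclusive means repeats straddling the limit, or above it without dose testing; inactive means fold induction below the set limit.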
# Test: mitochondrial function rescue without frataxin homolog – Friedreich's ataxia, plus single-dose screen, dose response (AID 1465)
# Details: S. cerevisiae Yfh1-off respiration, WST-1 reduction, 72 h; at 50 µM; stronger effect = higher value
row,Structure (SMILES),fold induction
1,CCOC(=O)C1=C(Cc2ccc(C)cc2)C(=O)c2ccccc2C1=O,1.29
2,CCOC(=O)C1=C(Cc2ccc(Cl)cc2)C(=O)c2ccccc2C1=O,1.27
3,CCNS(=O)(=O)c1ccc(NC(=O)Nc2ccccc2OC)cc1,1.1
4,Cc1nc2c(C)cccn2c1/C(O)=C1\C(=O)C(=O)N(CCN(C)C)C1c1ccncc1 (stereo not drawn),1.11
5,Oc1ccc(CN2CCN(Cc3ccccc3)CC2)c2cccnc12,1.36
6,Oc1ccc(CN2CCCCC2)c2cccnc12,0.69
7,Oc1ccc(CN2CCN(c3ccccc3)CC2)c2cccnc12,0.91
8,COc1ccccc1N1CCN(Cc2cc(Br)c(O)c3ncccc23)CC1,0.74
9,CCOc1ccc(C(=O)NCC(=O)OCc2c(F)cccc2Cl)cc1,1.18
10,CCNC(=S)N(Cc1ccc(OC)cc1)C1CC(=O)N(c2ccc(OCC)cc2)C1=O (stereo not drawn),0.92
11,NC(=S)Nc1ccccc1Br,1
12,Cc1ccc(/C=N/NC(=O)CN2CCN(Cc3ccccc3Cl)CC2)o1,0.97
13,Cc1c(N/C=C/C(=O)c2ccc(Cl)cc2)c(=O)n(-c2ccccc2)n1C,1
14,Cc1c(NC=C(C#N)C#N)c(=O)n(-c2ccccc2)n1C,0.95
15,COC(=O)C(=NNc1c(C)n(C)n(-c2ccccc2)c1=O)C(=O)OC,1
16,N#C/C(=N\Nc1ccc(Cl)cc1)C(=O)c1ccccc1,0.82
17,Cc1c(NN=C(C#N)C#N)c(=O)n(-c2ccccc2)n1C,0.98
18,CCOC(=O)/C(C#N)=N/Nc1c(C)n(C)n(-c2ccccc2)c1=O,1
19,O=C(c1cc2c(s1)CCCC2)N1CCN(S(=O)(=O)c2ccccc2C(F)(F)F)CC1,0.91
20,CCC(C)/C(C)=N/NC(=O)c1cn(-c2ccccc2)nc1-c1ccccc1 (stereo not drawn),0.83
21,O=C(O)CC(NC(=O)Cc1ccc([N+](=O)[O-])cc1)c1ccc2c(c1)OCO2 (stereo not drawn),1
22,Cc1ccc(-c2cc3nc(-c4ccccc4)cc(N4CCC5(CC4)OCCO5)n3n2)cc1,0.98
23,O=C(Nc1ccon1)c1cccc(C(F)(F)F)c1,0.98
24,COc1c(O)cc2c(c1O)C(=O)CC(c1ccccc1)O2 (stereo not drawn),0.86
25,C[C@@H]1Cc2c(O)c(O)cc(O)c2C(=O)O1,1.07

row,Structure (SMILES),fold induction
1,Cc1cc2cc(C(c3nnnn3Cc3ccco3)N3CCCCC3)c(=O)[nH]c2cc1C (stereo not drawn),0.99
2,COc1ccc(OC)c(N2C(=O)CC(Cc3ccc(C)cc3)C2=O)c1 (stereo not drawn),0.84
3,N#C/C(C(=O)N1CCCCC1)=C1\Nc2ccccc2S1,0.81
4,CC(=O)C1=C(c2ccc(Br)cc2)C(=O)c2ccccc2C1=O,0.86
5,COC1=C(c2ccccc2)C(=O)c2ccccc2C1=O,1.01
6,COc1ccc(C/C(O)=C(\C#N)c2nc3ccccc3[nH]2)cc1OC,1.12
7,O=C(CC1(O)C(=O)Nc2ccccc21)c1ccc(-n2cnnn2)cc1 (stereo not drawn),1.11
8,CC1CCCC(NC(=O)c2ccc3c(=O)n(CC4CCCO4)c(=O)[nH]c3c2)C1C (stereo not drawn),1.02
9,CCOC(=O)/C(=C/C=C1\Sc2ccccc2N1CC)C(C)=O,0.99
10,CCC(=O)/C=C1/Sc2ccccc2N1CC,0.79
11,COC(=O)c1ccccc1NC(=O)Cn1ccnc1,1.02
12,CC(C)CC(=O)NC(c1cccs1)c1ccc2cccnc2c1O (stereo not drawn),0.99
13,CCCC(=O)NC(c1ccco1)c1c(O)ccc2ccccc12 (stereo not drawn),0.99
14,CC(=O)NC(c1ccco1)c1ccc2cccnc2c1O (stereo not drawn),0.91
15,O=[N+]([O-])c1ccc(O)c2ncccc12,1.17
16,CCC(=O)NC(c1cccs1)c1ccc2cccnc2c1O (stereo not drawn),0.88
17,CCCC(=O)NC(c1ccco1)c1cc(Cl)c2cccnc2c1O (stereo not drawn),0.7
18,O=C1CNC(=O)N1CC(=O)N1CCCc2ccccc21,1.04
19,COc1ccc(C)cc1S(=O)(=O)Nc1cc(Cl)ccc1Cl,0.94
20,OC(COc1ccc2ccccc2c1)CN1CCN(c2ccc(F)cc2)CC1 (stereo not drawn),0.93
21,COc1ccc(/C=C2\Sc3ccc(C(=O)NCc4cccnc4)cc3N(C)C2=O)cc1OC,1.1
22,c1csc(-c2nnc(N3CCOCC3)c3ccccc23)c1,1.39
23,Cc1c(Nc2ccc(C=O)cc2)c(=O)n(-c2ccccc2)n1C,1.09
24,Clc1ccc(-c2n[nH]c3c2CCC3)cc1Cl,0.777
25,CCC(=O)NNc1ncnc2c1cnn2C,1.06

row,Structure (SMILES),fold induction
1,CCOc1ccc(Oc2ccc(S(=O)(=O)N3CCOCC3)cc2N)cc1,1.12
2,CCc1nnc(NC(=O)CCC(=O)N2CCN(CCOc3ccc(C)cc3)CC2)s1,0.907
3,Cc1ccc(NC(=S)NNc2ccc([N+](=O)[O-])cc2S(=O)(=O)Nc2ccccc2C(=O)O)cc1C,1.09
4,COc1ccc(NC(=S)NNc2ccc([N+](=O)[O-])cc2S(=O)(=O)Nc2ccc(C)cc2C)cc1,1.25
5,O=C(O)CCc1nn2c3ccccc3nc2n(CCN2CCCCC2)c1=O,1.09
6,COc1cc2c(cc1NC(=O)C(C)OC(=O)/C=C/c1ccc(OC(F)F)cc1)oc1ccccc12 (stereo not drawn),1.12
7,Cc1cc(/C=N/NC(=O)c2ccccc2F)c(C)n1-c1ccccc1,1.02
8,COc1ccc(/C=N/NC(=O)c2cc(C)n(-c3ccccc3)c2C)cc1OC,0.99
9,Cc1ccc(CCCOC(=O)C[N+]2(C)CCOCC2)cc1,1.14
10,Cc1c(S(=O)(=O)N2CCN(C(c3ccccc3)c3ccccc3)CC2)c(=O)n(C)c(=O)n1C,1.25
11,CN1/C(=C\C=O)C(C)(C)c2ccccc21,1.07
12,CN1/C(=C\C=C2/SC(=S)NC2=O)C(C)(C)c2ccccc21,1.04
13,CC(C)n1c(SCC(=O)c2ccc3c(c2)OCCO3)nc2c1c(=O)n(C)c(=O)n2C,1.06
14,O=[N+]([O-])c1ccc(/C=N/Nc2nc(NCc3ccccc3)nc(N3CCOCC3)n2)cc1,1.08
15,O=[N+]([O-])c1cccc(/C=N/Nc2nc(NCc3ccccc3)nc(N3CCOCC3)n2)c1,1.03
16,CCCCN1C(=O)C2C(c3ccc(OC)cc3O)NC(CC(C)C)(C(=O)O)C2C1=O (stereo not drawn),0.99
17,CCCC(=O)NC(c1ccc(OC)cc1)c1ccc2cccnc2c1O (stereo not drawn),0.96
18,COc1ccc(C(NC(=O)c2cccnc2)c2cc(Cl)c3cccnc3c2O)cc1OC (stereo not drawn),0.98
19,CCCC(=O)NC(c1ccc2c(c1)OCO2)c1cc(Cl)c2cccnc2c1O (stereo not drawn),1.12
20,CCCC(=O)NC(c1ccc(OC)c(OC)c1)c1cc(Cl)c2cccnc2c1O (stereo not drawn),1.13
21,O=C(CS(=O)(=O)c1c[nH]c2ccccc12)N1CCCCCC1,1.02
22,CC(=NC1CC1)c1c(-c2ccccc2)[nH]n(-c2nc3ccccc3s2)c1=O,0.93
23,CCCc1cc(=O)n(-c2nc3ccccc3s2)[nH]1,1
24,Cc1ccc(S(=O)(=O)NCC(=O)OCc2ccccc2)cc1,0.97
25,COc1ccc(CN2C(=O)[C@H]3Cc4c([nH]c5ccccc45)C(C)(C)N3C2=O)cc1,0.81

row,Structure (SMILES),fold induction
1,O=[N+]([O-])c1cc(Cl)c2cccnc2c1O,0.89
2,CC(C)C(=O)NC(c1ccccc1)c1cc([N+](=O)[O-])c2cccnc2c1O (stereo not drawn),0.98
3,CCC(=O)NC(/C=C/c1ccccc1)c1cc([N+](=O)[O-])c2cccnc2c1O (stereo not drawn),1.36
4,O=[N+]([O-])c1cc(Cl)c(O)c2ncccc12,1.15
5,O=C(NNC(=O)c1cccnc1)Nc1cccc(Cl)c1Cl,0.89
6,Cc1cnccc1CN(C)Cc1nc(Cc2ccccc2Cl)no1,0.85
7,CCC1(C(=O)O)NC(c2cccc(OC)c2O)C2C(=O)N(c3ccccc3)C(=O)C21 (stereo not drawn),1.01
8,Cc1cc(C)n2nc(-c3sccc3-n3c(C)ccc3C)cc2n1,1.01
9,COc1ccc(CN2C3CCCC2CC(NC(=O)Nc2cccc(C)c2)C3)cc1 (stereo not drawn),0.96
10,Cc1ccc(C(=O)c2c(C)oc3c2C(=O)C(=O)c2ccccc2-3)cc1,1.18
11,Cc1oc2c(c1C(=O)O)C(=O)c1ccccc1C2=O,1.01
12,C=CCn1c(C)cc(C(=O)COc2ncnc3sccc23)c1C,0.88
13,COc1ccccc1N(CN1C(=O)c2ccccc2C1=O)C(=O)c1cccc(C)c1,0.82
14,O=C(CCCn1nnc2ccccc2c1=O)N[C@H](C(=O)O)c1ccccc1,1.02
15,O=C(O)c1cccc(NC(=S)N/N=C/c2cccc(O)c2)c1,1.03
16,O=C(O)c1cccc(NC(=S)N/N=C/c2cccnc2)c1,0.98
17,COc1c(Cl)cc(Cl)cc1C(=O)n1nc(C)cc1C,0.88
18,CCOC(=O)c1ccc(NNC(=O)CC)c([N+](=O)[O-])c1,1.03
19,CNc1nc2c(c(=O)[nH]c(=O)n2C)n1CCOC,1.02
20,O=C1NC(=O)/C(=C\c2ccc(N3CCOCC3)o2)N1,0.97
21,O=C1NC(=O)/C(=C/c2ccc(N3CCOCC3)o2)N1,1.01
22,COc1ccccc1C(CC(=O)N1CCCC1)c1ccc2c(c1)OCO2 (stereo not drawn),0.99
23,NNC(=O)CCc1c[nH]c2ccccc12,0.93
